Laboratory results as given in PubChem BioAssay AID1159580 (chemical genetic matrix, 2015).
About 2,000 (36%) of roughly 5,500 compounds were called active. Not shown: some 18% with an inconclusive outcome. Rule as the data show it: active = normalized growth mostly below about 0.91 (no sharp cut-off); inconclusive = no clear call, values can overlap the other calls; inactive = mostly above about 0.92. The list shows a part of the results.

Assay: chemical genetic growth profiling, strain panel (AID 1159580);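 also: tested at 20 µM; growth read once vehicle control cultures reached saturation at 30 °C; 1 = growth at the plate median or of vehicle wells; lower values mean less growth of the strain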
Conditions: growth OD
[1] = S. cerevisiae deletion strains, locus YAL013W, strain DEP1, stronger effect = lower value
[2] = S. cerevisiae deletion strains, locus YBR229C, strain ROT2, stronger effect = lower value
[3] = S. cerevisiae deletion strains, locus YDL101C, strain DUN1, stronger effect = lower value
[4] = S. cerevisiae deletion strains, locus YDL134C, strain PPH21, stronger effect = lower value
[5] = S. cerevisiae deletion strains, locus YDR150W, strain NUM1, stronger effect = lower value
[6] = S. cerevisiae deletion strains, locus YEL061C, strain CIN8, stronger effect = lower value
[7] = S. cerevisiae deletion strains, locus YGR078C, strain PAC10, stronger effect = lower value
[8] = S. cerevisiae deletion strains, locus YHR030C, strain SLT2, stronger effect = lower value
[9] = S. cerevisiae deletion strains, locus YJR043C, strain POL32, stronger effect = lower value
[10] = S. cerevisiae deletion strains, locus YJR075W, strain HOC1, stronger effect = lower value
[11] = S. cerevisiae deletion strains, locus YKL190W, strain CNB1, stronger effect = lower value
[12] = S. cerevisiae deletion strains, locus YLR039C, strain RIC1, stronger effect = lower value
[13] = S. cerevisiae deletion strains, locus YLR262C, strain YPT6, stronger effect = lower value
[14] = S. cerevisiae deletion strains, locus YMR263W, strain SAP30, stronger effect = lower value
[15] = S. cerevisiae deletion strains, locus YMR307W, strain GAS1, stronger effect = lower value
[16] = S. cerevisiae deletion strains, locus YNL153C, strain GIM3, stronger effect = lower value
[17] = S. cerevisiae deletion strains, locus YNL322C, strain KRE1, stronger effect = lower value
[18] = S. cerevisiae deletion strains, locus YOL006C, strain TOP1, stronger effect = lower value
[19] = S. cerevisiae deletion strains, locus YPL055C, strain LGE1, stronger effect = lower value
[20] = S. cerevisiae deletion strains, locus YPL241C, strain CIN2, stronger effect = lower value

Measured: normalized growth

CCOC(=O)c1ccc2oc3ccc(O)cc3c(=O)c2c1
inactive: [1] 0.948 | [2] 0.982 | [3] 0.982 | [4] 1 | [5] 0.973 | [6] 0.97 | [7] 1 | [8] 0.826 | S. cerevisiae deletion strains, locus YHR087W, strain rtc3, stronger effect = lower value 0.937 | S. cerevisiae deletion strains, locus YJL187C, strain SWE1, stronger effect = lower value 0.956 | [9] 0.977 | [10] 1.01 | [11] 0.979 | [12] 1 | S. cerevisiae deletion strains, locus YLR058C, strain SHM2 (second series), stronger effect = lower value 0.988 | S. cerevisiae deletion strains, locus YLR085C, strain ARP6, stronger effect = lower value 0.864 | [13] 0.99 | S. cerevisiae deletion strains, locus YML094W, strain GIM5, stronger effect = lower value 0.913 | S. cerevisiae deletion strains, locus YMR219W, strain ESC1, stronger effect = lower value 1 | [14] 0.949 | [15] 0.814 | [16] 0.973 | S. cerevisiae deletion strains, locus YNL298W, strain CLA4 (second series), stronger effect = lower value 0.956 | [17] 1.01 | S. cerevisiae deletion strains, locus YNR030W, strain Alg12, stronger effect = lower value 0.939 | [18] 0.945 | [19] 0.88 | [20] 0.908 | S. cerevisiae deletion strains, locus YPR135W, strain CTF4, stronger effect = lower value 0.872

Cc1coc2ccccc2c1=O
inactive: [1] 0.999 | S. cerevisiae deletion strains, locus YBR021W, strain FUR4, stronger effect = lower value 0.998 | [2] 1.01 | S. cerevisiae deletion strains, locus YCL029C, strain bik1, stronger effect = lower value 1.02 | S. cerevisiae deletion strains, locus YDL035C, strain GPR1, stronger effect = lower value 1 | S. cerevisiae deletion strains, locus YDL074C, strain BRE1, stronger effect = lower value 1 | [3] 1.01 | [4] 1 | S. cerevisiae deletion strains, locus YDL185W, strain tfp1, stronger effect = lower value 1.01 | S. cerevisiae deletion strains, locus YDL192W, strain arf1, stronger effect = lower value 1.03 | S. cerevisiae deletion strains, locus YDR101C, strain arx1, stronger effect = lower value 1.01 | [5] 1 | S. cerevisiae deletion strains, locus YDR162C, strain NBP2, stronger effect = lower value 1.01 | S. cerevisiae deletion strains, locus YDR318W, strain mcm21, stronger effect = lower value 1.02 | S. cerevisiae deletion strains, locus YDR388W, stronger effect = lower value 1.02 | S. cerevisiae deletion strains, locus YDR502C, strain sam2, stronger effect = lower value 1.02 | [6] 1 | S. cerevisiae deletion strains, locus YER110C, stronger effect = lower value 1.03 | S. cerevisiae deletion strains, locus YER155C, strain BEM2, stronger effect = lower value 1.01 | S. cerevisiae deletion strains, locus YER167W, strain BCK2, stronger effect = lower value 1.01 | S. cerevisiae deletion strains, locus YGL078C, strain dbp3, stronger effect = lower value 1.02 | S. cerevisiae deletion strains, locus YGL086W, strain mad1, stronger effect = lower value 1.02 | S. cerevisiae deletion strains, locus YGL248W, strain PDE1, stronger effect = lower value 1 | [7] 1.01 | S. cerevisiae deletion strains, locus YGR135W, strain pre9, stronger effect = lower value 1.01 | S. cerevisiae deletion strains, locus YGR229C, strain SMI1, stronger effect = lower value 0.991 | S. cerevisiae deletion strains, locus YGR252W, strain gcn5, stronger effect = lower value 1.03 | [8] 0.997 | S. cerevisiae deletion strains, locus YHR079C, strain IRE1 (second series), stronger effect = lower value 1.02 | S. cerevisiae deletion strains, locus YHR094C, strain hxt1, stronger effect = lower value 1.02 | S. cerevisiae deletion strains, locus YHR129C, strain ARP1, stronger effect = lower value 1 | S. cerevisiae deletion strains, locus YHR200W, strain rpn10, stronger effect = lower value 1.03 | S. cerevisiae deletion strains, locus YIL066C, strain RNR3, stronger effect = lower value 1.01 | S. cerevisiae deletion strains, locus YIL073C, strain SPO22, stronger effect = lower value 1.09 | S. cerevisiae deletion strains, locus YIL125W, strain kgd1, stronger effect = lower value 1.03 | S. cerevisiae deletion strains, locus YIR030C, strain dcg1, stronger effect = lower value 1.03 | S. cerevisiae deletion strains, locus YJL095W, strain BCK1, stronger effect = lower value 0.988 | S. cerevisiae deletion strains, locus YJL134W, strain LCB3, stronger effect = lower value 0.999 | S. cerevisiae deletion strains, locus YJL168C, strain set2, stronger effect = lower value 1.03 | S. cerevisiae deletion strains, locus YJL187C, strain SWE1 (second series), stronger effect = lower value 1 | [9] 0.992 | [10] 1 | S. cerevisiae deletion strains, locus YKL009W, strain mrt4, stronger effect = lower value 1.02 | S. cerevisiae deletion strains, locus YKL068W, stronger effect = lower value 1.01 | S. cerevisiae deletion strains, locus YKL085W, strain MDH1 (second series), stronger effect = lower value 1.01 | S. cerevisiae deletion strains, locus YKL085W, strain MDH1, stronger effect = lower value 1.01 | [11] 1 | S. cerevisiae deletion strains, locus YKR001C, strain vps1, stronger effect = lower value 1.02 | [12] 1.01 | S. cerevisiae deletion strains, locus YLR058C, strain SHM2, stronger effect = lower value 1 | S. cerevisiae deletion strains, locus YLR102C, strain apc9, stronger effect = lower value 1.04 | [13] 1.01 | S. cerevisiae deletion strains, locus YLR268W, strain sec22, stronger effect = lower value 1.01 | S. cerevisiae deletion strains, locus YLR330W, strain CHS5, stronger effect = lower value 1.01 | S. cerevisiae deletion strains, locus YLR342W, strain FKS1 (second series), stronger effect = lower value 1.01 | S. cerevisiae deletion strains, locus YLR371W, strain rom2, stronger effect = lower value 1.03 | S. cerevisiae deletion strains, locus YLR418C, strain cdc73, stronger effect = lower value 1.01 | S. cerevisiae deletion strains, locus YML016C, strain PPZ1, stronger effect = lower value 1 | S. cerevisiae deletion strains, locus YML032C, strain rad52, stronger effect = lower value 1.05 | S. cerevisiae deletion strains, locus YML124C, strain tub3, stronger effect = lower value 1.02 | S. cerevisiae deletion strains, locus YMR078C, strain ctf18, stronger effect = lower value 1.03 | S. cerevisiae deletion strains, locus YMR223W, strain ubp8, stronger effect = lower value 1.02 | [14] 0.998 | [15] 1 | S. cerevisiae deletion strains, locus YNL067W, strain RPL9B, stronger effect = lower value 0.992 | S. cerevisiae deletion strains, locus YNL128W, strain TEP1, stronger effect = lower value 1.01 | [16] 0.985 | S. cerevisiae deletion strains, locus YNL233W, strain BNI4, stronger effect = lower value 0.995 | S. cerevisiae deletion strains, locus YNL250W, strain rad50, stronger effect = lower value 1.03 | S. cerevisiae deletion strains, locus YNL271C, strain bni1, stronger effect = lower value 1.03 | S. cerevisiae deletion strains, locus YNL298W, strain CLA4, stronger effect = lower value 1.02 | S. cerevisiae deletion strains, locus YNL307C, strain MCK1, stronger effect = lower value 1.03 | [17] 1 | S. cerevisiae deletion strains, locus YNR052C, strain pop2, stronger effect = lower value 1.04 | [18] 0.974 | S. cerevisiae deletion strains, locus YOL012C, strain htz1 0.801 | S. cerevisiae deletion strains, locus YOL147C, strain pex11, stronger effect = lower value 1.02 | S. cerevisiae deletion strains, locus YOR061W, strain CKA2, stronger effect = lower value 1 | S. cerevisiae deletion strains, locus YOR069W, strain VPS5, stronger effect = lower value 0.998 | S. cerevisiae deletion strains, locus YOR136W, strain idh2, stronger effect = lower value 1.02 | S. cerevisiae deletion strains, locus YOR144C, strain elg1, stronger effect = lower value 1.01 | S. cerevisiae deletion strains, locus YOR184W, strain ser1, stronger effect = lower value 1.04 | S. cerevisiae deletion strains, locus YOR316C, strain cot1, stronger effect = lower value 1.02 | [19] 1.01 | [20] 1 | S. cerevisiae deletion strains, locus YPR119W, strain clb2, stronger effect = lower value 1.03 | S. cerevisiae deletion strains, locus YPR141C, strain kar3, stronger effect = lower value 1.03 | S. cerevisiae deletion strains, locus YPR163C, strain tif3, stronger effect = lower value 1.03 | S. cerevisiae deletion strains, locus YPR167C, strain met16, stronger effect = lower value 1.03 | S. cerevisiae deletion strains, strain wtn01, stronger effect = lower value 1.03 | S. cerevisiae strains, strain wild type, stronger effect = lower value 1
